According to paper PMC5540273 (PLoS ONE, 2017):

Tests used:
Conditions in all cases: concentration: 1 μM,replicates: in singlicate; n = 1
PIP5K1A = test system: PIP5K1A
PIP5K1C = test system: PIP5K1C
PIP5K2B = test system: PIP5K2B
PIP5K2C = test system: T1, PIP5K2C
T1 construct: gene PIP4K2C

PKAC-alpha = test system: T2, PKAC-alpha
T2 construct: gene PRKACA

PKAC-beta = test system: T3, PKAC-beta
T3 construct: gene PRKACB

PKMYT1 = test system: PKMYT1
PKN1 = test system: PKN1
PKN2 = test system: PKN2
PLK1 = test system: PLK1
PLK2 = test system: PLK2
PLK3 = test system: PLK3
PLK4 = test system: PLK4
PRKCD = test system: PRKCD
PRKCE = test system: PRKCE
PRKCH = test system: PRKCH
PRKCI = test system: PRKCI
PRKCQ = test system: PRKCQ
PRKD1 = test system: PRKD1
PRKD2 = test system: PRKD2
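Note: KINOMEscan kinase panel screen.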

| Compound | %Inh (PIP5K1A) | %Inh (PIP5K1C) | %Inh (PIP5K2B) | %Inh (PIP5K2C) | %Inh (PKAC-alpha) | %Inh (PKAC-beta) | %Inh (PKMYT1) | %Inh (PKN1) | %Inh (PKN2) | %Inh (PLK1) | %Inh (PLK2) | %Inh (PLK3) | %Inh (PLK4) | %Inh (PRKCD) | %Inh (PRKCE) | %Inh (PRKCH) | %Inh (PRKCI) | %Inh (PRKCQ) | %Inh (PRKD1) | %Inh (PRKD2) |
| --- | --- | --- | --- | --- | --- | --- | --- | --- | --- | --- | --- | --- | --- | --- | --- | --- | --- | --- | --- | --- |
| NC(=O)Nc1sc(-c2ccc(F)cc2)cc1C(N)=O [GW789449] | 93.9% | 65% | 87% | 28% | 0% | 26% | 0% | 7% | 54% | 37% | 20% | 1% | 26% | 20% | 17% | 0% | 25% | 35% | 0% | 0% |
| C[C@@H](Oc1cc(-n2cnc3cc(-c4ccncc4)ccc32)sc1C(N)=O)c1ccccc1Cl [GSK479719] | 0% | 58% | 21% | 29% | 0% | 0% | 0% | 15% | 44% | – | 99.5% | – | 29% | 0% | 18% | 12% | 0% | 2% | 0% | 0% |
| Cn1ccc2ncnc(Oc3ccc(NC(=O)Nc4cnn(C(C)(C)C)c4)c(Cl)c3)c21 | 17% | 3% | 100% | 0% | 0% | 3% | 0% | 0% | 3% | 0% | 1% | 11% | 31% | 27% | 0% | 0% | 10% | 21% | 0% | 13% |
| CCNCC(Cc1ccccc1)NC(=O)c1cc(Br)c(-c2ccnc3[nH]ccc23)s1.Cl.Cl (stereo not shown) [GSK1383280] | 55% | 38% | 16% | 36% | 99.4% | 99.3% | 0% | 39% | 58% | 0% | 30% | 47% | 92.3% | 91.7% | 94.5% | 93.1% | 26% | 74% | 77% | 73% |
| Cl.Nc1n[nH]c2cc(-c3ccccn3)ccc12 [GSK2189892] | 0% | 25% | 7% | 7% | 0% | 0% | 0% | 10% | 0% | 0% | 0% | 0% | 0% | 0% | 0% | 13% | 8% | 7% | 0% | 10% |
| Cl.Cl.NC[C@H](CC1CCCCC1)NC(=O)c1ccc(-c2ccnc3[nH]ccc23)s1 [GSK1581428] | 47% | 41% | 75% | 25% | 99.7% | 99.9% | 0% | 52% | 99% | 2% | 0% | 0% | 41% | 100% | 98.5% | 100% | 22% | 95.3% | 91.8% | 96.7% |
| O=C1NCCc2[nH]c(-c3ccncc3)cc21 | 2% | 12% | 4% | 0% | 34% | 32% | 4% | 77% | 80% | – | 37% | 40% | 30% | 27% | 59% | 58% | 18% | 46% | 72% | 0% |
| CS(=O)(=O)Nc1ccc(-c2ccnc3[nH]ccc23)cc1 [GSK993273] | 57% | 29% | 55% | 89% | 84% | 85% | 0% | 21% | 18% | 0% | 0% | 0% | 21% | 42% | 64% | 49% | 26% | 57% | 0% | 0% |
| CCOC(=O)N1CCC(n2cnc(-c3ccc(F)cc3)c2-c2ccnc(N)n2)CC1 [SB-219952] | 0% | 32% | 2% | 94.4% | 9% | 36% | 32% | 0% | 8% | 23% | 2% | 0% | 25% | 0% | 4% | 0% | 8% | 1% | 32% | 5% |
| C[C@@H](Oc1cc(-n2cnc3ccc(-c4ccncc4)cc32)sc1C(N)=O)c1ccccc1Cl [GSK483724] | 0% | 85% | 13% | 81% | 13% | 5% | 0% | 17% | 10% | – | 99.3% | – | 0% | 8% | 29% | 33% | 40% | 33% | 0% | 0% |
| CC(C)c1nc(-c2cccc(NS(=O)(=O)c3ccccc3)c2)c(-c2ccnc(Nc3ccc4c(c3)CN(C)CC4)n2)s1 [GSK1649598] | 0% | 0% | 20% | 65% | 0% | 0% | 0% | 43% | 0% | 0% | 0% | 0% | 99.8% | 0% | 0% | 0% | 45% | 11% | 93.9% | 99.9% |
| Cc1n[nH]c2cc(Nc3ccnc(Nc4cccc(CN5CCOCC5)c4)n3)ccc12 [GW682569] | 57% | 70% | 33% | 71% | 0% | 0% | 0% | 46% | 0% | 0% | 15% | 53% | 72% | 0% | 51% | 0% | 26% | 0% | 0% | 0% |
| Cn1ccc2ncnc(Oc3ccc(NC(=O)Nc4cccc(C(F)(F)F)c4)c(F)c3)c21 | 0% | 17% | 0% | 0% | 0% | 34% | 2% | 0% | 16% | 0% | 12% | 33% | 31% | 0% | 0% | 0% | 39% | 0% | 0% | 3% |
| FC(F)(F)c1cc(Br)cc(Nc2nccc(-c3cnn4ncccc34)n2)c1 [GW810578] | 0% | 3% | 0% | 94.2% | 17% | 0% | 1% | 12% | 27% | 9% | 24% | 13% | 26% | 16% | 4% | 7% | 0% | 1% | 4% | 0% |
| Cn1ccc2ncnc(Oc3ccc(NC(=O)Nc4cccc(C(F)(F)F)c4)c(Cl)c3)c21 | 0% | 48% | 2% | 0% | 0% | 0% | 0% | 0% | 0% | 0% | 2% | 22% | 9% | 0% | 0% | 0% | 8% | 7% | 0% | 15% |
| Cn1cc(-c2cccc3c(N)c(C(N)=O)nnc23)cn1 | 0% | 5% | 0% | 7% | 0% | 16% | 9% | 0% | 23% | 14% | 13% | 17% | 26% | 24% | 10% | 36% | 24% | 53% | 0% | 15% |
| COC(=O)c1cccc(NC(=O)NC2CCN(c3ccnc(NCc4ccc(F)cc4)n3)CC2)c1 [GSK1379860] | 0% | 20% | 19% | 2% | 0% | 0% | 0% | 32% | 0% | 0% | 0% | 0% | 0% | 0% | 0% | 32% | 28% | 26% | 12% | 2% |
| CC(C)S(=O)(=O)N1CCN(Cc2ccc3c(c2)nc(NC(=O)c2ccsc2)n3C[C@H](O)c2ccccc2)CC1 [GW635815] | 0% | 15% | 35% | 24% | 0% | 27% | 8% | 6% | 25% | 0% | 0% | 0% | 5% | 11% | 15% | 13% | 18% | 12% | 0% | 0% |
| C[C@@H]1CCN(C(=O)N2CCCC2)C[C@@H]1N(C)c1ncnc2[nH]ccc12 | 8% | 0% | 0% | 0% | 0% | 0% | 0% | 86% | 48% | 0% | 20% | 21% | 44% | 17% | 17% | 13% | 30% | 0% | 0% | 54% |
| CCN1CCN(CCCC(=O)Nc2n[nH]c3nc(-c4ccc(O)cc4)c(Br)cc23)CC1 [SB-731579] | 12% | 30% | 0% | 24% | 0% | 0% | 0% | 0% | 6% | 0% | 0% | 0% | 0% | 64% | 70% | 19% | 2% | 0% | 1% | 0% |
| Cn1ccc2ncnc(Oc3ccc(NC(=O)Nc4cncc(C(F)(F)F)c4)c(Cl)c3)c21 | 29% | 20% | 6% | 0% | 0% | 0% | 6% | 0% | 0% | 0% | 0% | 0% | 0% | 2% | 0% | 20% | 0% | 23% | 0% | 0% |
